# Screens: PubChem BioAssay, National Center for Advancing Translational Sciences (NCATS)
# p53 reactivator – restores transcriptional activity of mutant p53; H1299 p53-A138V BP100-luciferase reporter, luminescence, 24 h; Potency, µM (titrated, usually from 92.2 µM), for the others: at the top dose activity change, positive = activation, actives largely listed as activators; hit rate 0.063% among 320,000; AID 504706; active = well fitted activation curve with a large enough effect; inconclusive = small, poorly fitted or top-dose-only effect; inactive = no such curve, though single readings can be large or run the other way; note: potency is the fitted concentration of half-maximal effect; % of control where 0% means no effect; nearly all actives have a fitted effect of over 45% in size
#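 H1299 (p53-null), stable ts p53-A138V + BP100-Luc; 1000 cells/well, Opti-MEM/10% FBS; cpd 4 pt, 1:5; 24 h, 37 deg C, 5% CO2; detection reagent 10 min RT; luminescence.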
# Menin-MLL TR inh – displaces Texas Red mutant MLL peptide from human menin; O00255; Menin + Texas Red MLL mutant peptide, fluorescence polarization; Potency, µM (series often up to 61.6 µM), inactives show at the highest dose FP activity change, negative = inhibition, actives largely listed as inhibitors; hit rate 0.23% among 270,000; active = well fitted inhibition curve with a large enough effect in the polarisation, with a control signal flat, not every such curve was filed as active; inconclusive = small, poorly fitted or top-dose-only effect, or effect the other way, or a change in a side signal; inactive = no such curve, though single readings can be large or run the other way; the % refers to the polarisation; note: potency is the fitted concentration of half-maximal effect; % of control where 0% means no effect
# CXXC DNA block – blocks binding of human MLL CXXC domain to DNA; Q03164; MLL-CXXC / FITC-HOXA9 DNA fluorescence polarization; Potency, µM (doses to about 115 µM), for inactives: at the highest dose activity change, negative = inhibition, most hits filed as inhibitors; hit rate 0.037% among 290,000; AID 2662; active = well fitted inhibition curve with a large enough effect in the polarisation, with a control signal flat, not every such curve was filed as active; inconclusive = small, poorly fitted or top-dose-only effect, or effect the other way, or a change in a side signal; inactive = no such curve, though single readings can be large or run the other way; the % refers to the polarisation; note: potency is the fitted concentration of half-maximal effect
#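 Fluorescence polarization: 7 uM MLL-CXXC (stock) preincubated 5 min with compounds, then 50 nM fluorescein-HOX-A9 DNA (stock) added; 30 min ambient. Buffer 50 mM Tris-HCl pH 7.5, 50 mM NaCl, 1 mM DTT, 0.05% BSA.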
# Menin MLL FP FL – displaces fluorescein MLL peptide from human menin; Fluorescence polarization, fluorescein-MLL peptide displacement from menin; FP activity change, % at 61.4 µM; 290,000 tested, under 10 active; active = well fitted curve in the direction sought with a large enough effect in the polarisation, not every such curve was filed as active; inconclusive = small, poorly fitted or top-dose-only effect, or effect the other way, or a change in a side signal; inactive = no such curve, though single readings can be large or run the other way; the % refers to the polarisation; note: % of control where 0% means no effect
# ClpP mod – qHTS Assay for Activators of ClpP | purified B. subtilis ClpP, FRET peptide cleavage, 20 min | Potency, µM (titrated, usually from 57.5 µM), for the others: top-dose activity change, negative = active | hit rate 1.9% among 340,000 | AID 651965, 2013; active = well fitted falling curve with a large enough effect; inconclusive = small, poorly fitted or top-dose-only effect; inactive = no such curve, though single readings can be large or run the other way; note: potency is the fitted concentration of half-maximal effect; the source files actives as falling curves though it sought activators and does not explain the sign; nearly all actives have a fitted effect of over 65% in size
#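 FRET quenching reversal measured ClpP activation: 10 microg/mL B. subtilis ClpP at pH 8 with the FRET-FV decapeptide, read at 430 nm after 320 nm excitation. The 20-min minus 0-min signal was scaled between DMSO/no-enzyme wells and ADEP (5.8 microM final).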
# The depositor's hits bear a star; ? = inconclusive; / = no result given; [ ] = remark or other dose. The full list was thinned out, with hits kept by preference.
SMILES,p53 reactivator,Menin-MLL TR inh,CXXC DNA block,Menin MLL FP FL,ClpP mod
Cc1cccc(-c2c3c(=O)n(C)c(=O)n(C)c3cn2CCO)c1,4%,-2%,-5%,-1,28µM*
CC(C)(C)c1ccc(NC(=O)CSc2nnc(-c3n[nH]c4ccccc34)o2)cc1,?,?,11%,2,32µM*
Cc1nc2c(C(=O)NCc3ccccc3Cl)cnn2c(C)c1Cc1c(F)cccc1Cl,/,/,/,/,-27%
COc1ccc(C)cc1NC(=O)CSc1nnc(CC(=O)Nc2cccc(C(F)(F)F)c2)n1C,-2%,23%,0%,3,2%
N#Cc1c(N2CCCCC2)nc(N)c2c(N)nc3c(c12)CC(c1ccccc1)O3 (stereo not given),-1%,20%,29%,7,28µM*
CCCCCn1c(NC(=O)c2ccco2)c(S(=O)(=O)c2ccc(C)cc2)c2nc3ccccc3nc21,-9%,2%,-5%,14,?
O=C(C1CC(=O)N(c2ccccc2)C1)N1CCCCCC1 (stereo not given),-5%,-3%,2%,-6,0%
C=C1c2ccccc2O[C@H](C(=O)OCC)[C@@H]1CCC(C)C (tested in a mixture with another compound),/,-18%[94.6 µM],/,3[94.6 µM],/
O=C(CN1C(=O)NC2(CCCC2)C1=O)NCCc1ccc(Cl)cc1Cl,-5%,/,/,/,0%
O=C(Nc1cccc(C(F)(F)F)c1)c1cccnc1NCCc1ccccc1,?,?,9%,-1,28µM*
CC(=O)N1N=C(c2ccccc2)OC12CCCC2,0%,-3%,-2%,0,4%
Fc1ccc(CNc2nc(-c3ccco3)cc(C(F)(F)F)n2)cc1,-5%,15%,-21%,4,25µM*
Cc1c(C(=O)NCc2ccccc2Cl)sc2nc[nH]c(=O)c12,/,/,/,/,40µM*
CC1CCCCN1C(=O)COC(=O)C1CCN(S(=O)(=O)c2c(Cl)cccc2Cl)CC1 (stereo not given),-7%,/,17%,/,16µM*
CCn1c2ccccc2c2cc(/C=N/n3cnnc3)ccc21,19%,3%,4%,1,25µM*
O=C1C2C(c3ccccc3)=NN(c3ccccc3)C2C(=O)N1c1ccccc1 (stereo not given),12%,?,7%,8,28µM*
C=CCn1c(=O)c2ccc(C(=O)NCc3ccccc3)cc2n(Cc2cccc(Cl)c2)c1=O,-9%,5%,12%,0,28µM*
O=C(OCC#CCSc1nnc(-c2ccccc2)o1)c1cccs1,12%,4%,59%,2,-2%
O=C(COC(=O)c1ccco1)Nc1ccc2c(c1)OCO2,10%,13%,1%,2,-1%
C1=Cc2ccccc2/C1=C\c1cccc(/C=C2\C=Cc3ccccc32)c1,/,/,/,/,0%
Cc1cc(C)c2c(-n3cccc3)c(C(=O)NCCc3ccc(Cl)cc3)sc2n1,/,/,/,/,1%
CCOC(=O)CNC(=O)Nc1ccccc1C(=O)OC,0%,2%,-12%,-3,28µM*
Cc1ccc(-c2cc(-c3n[nH]c(=S)o3)c3ccccc3n2)cc1,2%,?,1%,8,20%
COc1ccccc1CC(=O)Nc1cc2oc3ccccc3c2cc1OC,-1%,19%,3%,4,32µM*
CC(=O)N1N=C(c2ccc(Br)cc2)OC1(C)CC(=O)Nc1ccccc1 (stereo not given),-10%,11%,1%,-1,25µM*
SMILES,p53 reactivator,Menin-MLL TR inh,CXXC DNA block,Menin MLL FP FL,ClpP mod
O=C(N/N=C1/C[C@@H](O)[C@@H](O)[C@@H]2[C@H]3C(=O)N(c4ccc(F)cc4F)C(=O)[C@@H]3CC[C@@H]12)OCc1ccccc1,/,0%[11.7 µM],/,5[11.7 µM],/
CCSc1nc(-c2ccc(OC)cc2)ccc1C#N,-2%,44%,-2%,2,28µM*
CCOC(=O)c1c(C)n(-c2ccc(C)cc2)c2c(C(C(C)=O)C(=O)O)c(Br)c(O)c(O)c12 (stereo not given),-11%,?,20%,-2,-2%
COc1ccccc1NS(=O)(=O)c1cccc(C(=O)N/N=C/c2ccccc2OCC(=O)O)c1,-5%,3%,10%,2,/
COC(=O)c1ccccc1NC(=O)COc1ccccc1C(=O)Nc1ccccc1,/,/,/,/,-16%
COc1ccc(-c2nc(SCC(=O)Nc3ccc4c(c3)OCCO4)c(-c3ccc(F)cc3)[nH]2)cc1,/,/,/,/,-5%
COc1cc(NC(=O)c2cc(Cl)ccc2Cl)ccc1NC(=O)c1cc2ccccc2o1,/,/,/,/,28µM*
Nc1nc(-c2ccc(S(=O)(=O)N3CCCCC3)cc2)cs1,1%,/,/,/,4%
Nc1cc2sc(-c3ccc(C(=O)O)cc3)nc2cc1Cl,?,40%,5%,3,4.5µM*
COc1cc(NC(=O)Cn2c(=O)n(Cc3ccccc3OC)c(=O)c3cccnc32)cc(OC)c1,/,/,/,/,-26%
CCCc1cc2c(c(=O)o1)C(O)C1OC1C2=O (stereo not given),/,13%[11.7 µM],/,?,/
COc1cc(C2C(C#N)=C(N)Oc3c2ccc2ccccc32)ccc1OCC(=O)Nc1ccccc1C (stereo not given),-4%,25µM*,26%,4,-3%
CSc1nc(NCC(C)O)c2c3c(sc2n1)CN(C)CC3 (stereo not given),-6%,3%,?,-20,4%
COc1cc2c(cc1NC(=O)COC(=O)C1CC(=O)N(Cc3ccco3)C1)oc1ccccc12 (stereo not given),11%,12%,1%,1,25µM*
COc1ccc(C2C(=O)N(C3CCCCCC3)CC(=O)N2CCC2=CCCCC2)cc1 (stereo not given),/,/,/,/,1%
COCCNC(=O)CCC(=O)N1Cc2cccc(OC)c2Oc2ncccc21,/,/,/,/,-1%
O=C(c1cc2nc(-c3ccccc3)cc(C(F)(F)F)n2n1)N1CCCC1,/,/,/,/,-3%
COc1cccc(N=Nc2ccc3cccnc3c2O)c1,35µM*,?,-13%,1,2%
O=C(CN(c1ccc(Br)cc1)S(=O)(=O)c1ccc(Cl)c([N+](=O)[O-])c1)NCCc1ccccc1,17%,21%,-2%,-1,25µM*
Cc1ccccc1OCCSc1nc2ccc(NC(=O)c3cccs3)cc2s1,/,/,/,/,14µM*
COc1cc(OC)c(OC)cc1/C=C/c1cc[n+](C)c2ccccc12,/,/,/,/,-5%
O=C(COC(=O)c1cccnc1Cl)NCCC1=CCCCC1,-1%,12%,7%,0,16µM*
Cc1ccc(-c2nc(-c3cc4c([nH]c3=O)CC(C)(C)CC4=O)sc2C)cc1,/,/,/,/,-16%
Cc1cccc(OCC(=O)Nc2cc(C)c(O)c(-c3nc4ccccc4o3)c2)c1,/,/,/,/,1%
